FBW7 act – human FBW7 E3 ligase activation, primary screen | actives 0.13% (n = 650,000) | AlphaScreen FBW7–phospho-cyclin E peptide binding, activator screen | normalized activity (activation), % at 26.1 µM | AID 1259310 | Q969H0; in the data active = normalized activity above about 1.9%;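 note: purified mutant Fbw7 with reduced substrate affinity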
Target sequence (Q969H0 whole entry, looked up): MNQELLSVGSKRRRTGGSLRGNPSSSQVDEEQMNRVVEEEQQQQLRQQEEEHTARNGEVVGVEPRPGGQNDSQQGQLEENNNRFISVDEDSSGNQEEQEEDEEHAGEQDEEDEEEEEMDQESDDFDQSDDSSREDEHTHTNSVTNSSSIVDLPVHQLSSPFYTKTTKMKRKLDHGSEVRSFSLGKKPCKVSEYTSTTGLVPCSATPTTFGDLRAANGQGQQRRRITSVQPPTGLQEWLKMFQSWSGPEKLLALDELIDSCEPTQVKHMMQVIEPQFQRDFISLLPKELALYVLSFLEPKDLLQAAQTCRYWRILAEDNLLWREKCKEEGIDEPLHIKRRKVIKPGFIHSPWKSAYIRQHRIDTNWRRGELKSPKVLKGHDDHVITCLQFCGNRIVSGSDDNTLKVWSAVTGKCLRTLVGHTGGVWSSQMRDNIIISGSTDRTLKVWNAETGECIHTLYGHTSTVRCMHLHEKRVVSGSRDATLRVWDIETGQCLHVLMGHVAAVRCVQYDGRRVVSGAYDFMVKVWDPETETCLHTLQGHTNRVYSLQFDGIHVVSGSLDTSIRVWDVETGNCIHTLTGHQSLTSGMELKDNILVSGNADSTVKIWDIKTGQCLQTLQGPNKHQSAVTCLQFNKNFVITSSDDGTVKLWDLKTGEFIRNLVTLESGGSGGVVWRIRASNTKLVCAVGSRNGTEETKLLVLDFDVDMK
GPR151 activ – activates the human receptor GPR151. Q8TDV0. PathHunter beta-arrestin GPR151 cells, luminescence. activation, % at 11.2 µM. actives 1% (n = 650,000); in the data active = activation above about 4.9%;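 note: 0% = median of compound wells and 100% = cells with positive control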
TEAD-YAP inh – TEAD-YAP interaction inhibition; HEK-TIYL cells, TEAD-Gal4/YAP UAS-luciferase luminescence; inhibition, % at 9.12 µM; actives 1.4% (n = 640,000); AID 1259422; in the data active = inhibition above about 32%;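 note: 0% = median of test compound wells and 100% = reference inhibitor wells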
MITF primary – inhibitors of human MITF. O75030. inhibition, % at 2.6 µM. actives 0.91% (n = 650,000). AlphaScreen MITF homodimerization, bead proximity signal; in the data active = inhibition above about 50%;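 note: 0% = vehicle wells with protein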
MITF inh conf – confirmation of human MITF inhibitors; shares compounds with MITF primary; actives 16% (n = 4,700); AID 1259372; AlphaScreen MITF homodimerization, biotin/His-MITF beads; inhibition, % at 2.6 µM;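 active = inhibition above a cutoff derived from the DMSO control wells, cut at about 28% in these data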;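 note: 0% = MITF dimer wells with DMSO only; inhibitors lower the bead chemiluminescence by keeping MITF from dimerizing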
AlphaScreen DR – counter-screen: compounds optically interfering with AlphaScreen. shares compounds with MITF primary. AlphaScreen optical interference counterscreen, cell-free. IC50, µM. actives 6% (n = 480). AID 1259373; call rule not given here
AlphaScreen intf2 – AlphaScreen optical interference, counter-screen | shares compounds with MITF primary | LysRS AlphaScreen counterscreen, signal interference, triplicate | inhibition, % at 2.6 µM | actives 7.6% (n = 4,700) | AID 1259376;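 active = inhibition above a cutoff derived from the DMSO control wells, cut at about 30% in these data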
Starred values were filed as active, the others as inactive; / = no result shown. Shown are actives, neighbours in structure and some others; about 3.5% of the full set was active somewhere.

SMILES	FBW7 act	GPR151 activ	TEAD-YAP inh	MITF primary	MITF inh conf	AlphaScreen intf2	others
CCS(=O)(=O)N1CCN(CC(=O)NC2CCCCC2)CC1	0	3	0	54*	10	8
O=C(CNC1CCCCC1)Nc1c2c(nc3c1CCC3)CCCC2	0	0	3	74*	-12	-3
OCCOCCN1CCN(Cc2ccc(F)c(Br)c2)CC1	0	1	4	81*	-12	0
Oc1ccc(CNc2ccc(F)cc2)c2cccnc12	-1	-2	11	66*	104*	100*
Cc1ccc(CN2CCN(C3CCCCC3)CC2)cc1	0	-1	-12	65*	3	18
O=c1c(CN2CCSCC2)coc2ccccc12	1	0	3	14	/	/
CCC[C@@H]1NC(=O)[C@H]2CN(Cc3cnn(-c4ccccc4OC)c3)CCN2C1=O	1	1	-2	51*	-3	-2
FC(F)SCc1ccc(CNC2CCN(Cc3ccccc3)CC2)o1	0	1	1	54*	15	19
FC(F)(F)c1cccc(-c2ccn[nH]2)c1	0	-2	6	-4	/	/
CSc1nsc(NC(=O)c2ccc(F)cc2F)n1	0	-10	-64	2	/	/
NC(=O)c1ccccc1NC(=O)c1ccc(-c2ccccc2)cc1	0	-1	-18	1	/	/
O=S(=O)(c1ccccc1)N1CCN(CC(O)COCc2ccco2)CC1 (configuration not stated)	0	-2	1	94*	17	1
CS(=O)(=O)N1CCC(N2CCN(Cc3ccccc3)CC2)CC1	0	1	-3	54*	7	20
CCC(=O)N(/C=C1\Sc2ccccc2C1=O)c1ccccc1	1	-3	-1	18	/	/
CCCN(CCO)Cc1c(F)cccc1Cl	0	1	-2	56*	-7	-9
O=c1[nH]c2ccccc2c(=O)n1CCCN1CCOCC1	0	-1	-1	11	/	/
O=C(CN1CCN(C/C=C/c2ccccc2)CC1)NCc1ccccc1	0	0	10	73*	6	-11
Oc1c(C(c2ccccn2)N2CCN(c3ccc(F)cc3)CC2)cc(Cl)c2cccnc12 (configuration not stated)	0	0	-2	26	/	/
c1ccc(CN2CCC(NCc3cccnc3)CC2)cc1	0	-1	-11	70*	6	11
O=C1NC(=S)N/C1=C\c1ccc([N+](=O)[O-])o1	0	1	-18	67*	67*	14	AlphaScreen DR=>7.7
CC1(C2CC2)NC(=O)N(CC(=O)Nc2ccccc2F)C1=O (configuration not stated)	0	1	-4	67*	10	7
Cc1cc(OCCCCNCCO)ccc1C(C)C	0	-1	3	62*	-12	-3
CCOC(=O)C1=C(O)/C(=C\c2ccc(F)cc2)N=C1C	0	0	5	-3	/	/
COc1cc(CN2CCN(C3CCCC3)CC2)cc(OC)c1OC	0	3	11	65*	28*	21	AlphaScreen DR=>6.5
CCc1ccc(NC(=O)N2CCC(CN3CCCC3)CC2)cc1	0	-1	-5	-6	/	/
SMILES	FBW7 act	GPR151 activ	TEAD-YAP inh	MITF primary	MITF inh conf	AlphaScreen intf2	others
Cc1ccc(NC(=O)c2n[nH]c3ccccc23)cc1Cl	0	-4	-38	4	/	/
Cc1cccc(NC(=O)C2CCCN2C(=O)OC(C)(C)C)c1 (configuration not stated)	0	0	-7	77*	5	1
COc1cc(CN2CCN(Cc3ccncc3)CC2)cc(OC)c1OC	0	0	14	70*	14	16
CC(C)(C)NCC(=O)Nc1c2c(nc3c1CCC3)CCCC2	0	0	5	75*	3	-3
O=C(OC1CCCC1=O)c1ccc(S(=O)(=O)N2CCCCC2)cc1 (configuration not stated)	0	-1	-7	74*	65*	2	AlphaScreen DR=>6.6
CCOc1ccccc1CN1CCN(Cc2cccc(C)n2)CC1CCO (configuration not stated)	0	0	-4	10	/	/
C=CCOc1ccccc1CN1CCC(CCC(=O)NCCOC)CC1	0	-1	-7	18	/	/
O=C(c1ccc(Cl)cc1)n1c(=O)oc2cc(S(=O)(=O)N3CCCCC3)ccc21	0	-1	-3	-4	/	/
Nc1c(C(=O)Nc2ccc3c(c2)OCCO3)sc2nc3ccccc3cc12	0	0	-26	-3	/	/
c1nc(NCCN2CCOCC2)c2c3c(sc2n1)CCCC3	0	1	-6	-4	/	/
c1ccc(OCc2nnc3sc(-c4cccnc4)nn23)cc1	0	1	1	64*	7	14
CC(=O)c1ccc(OCC(O)CN(C)CCC#N)cc1 (configuration not stated)	0	1	-3	66*	4	4
CN1CCN(CCOc2ccccc2-c2ccccc2)CC1	0	-1	-1	55*	4	5
COc1ccc2cc(CNC3CCCC3)c(N3CCSCC3)nc2c1	0	-1	-4	-2	/	/
CCOC(=O)/C=C1/CC(=O)Nc2nonc2N1	0	-1	-7	-7	/	/
CN(C)C(CNCC(=O)NC(=O)Nc1ccc2c(c1)OCCO2)c1ccccc1 (configuration not stated)	0	0	55*	79*	3	2
C=CCN(CC=C)C(=O)C1CCN(Cc2cc(Br)c(O)c(OC)c2)CC1	1	0	-4	69*	-13	-4
COC(=O)C1=CN(Cc2ccccc2)C=C(C(=O)OC)C1c1ccc(Br)cc1	0	0	-5	-4	/	/
O=[N+]([O-])c1cccc(OCCCN2CCN(Cc3ccccc3)CC2)c1	0	-2	2	76*	3	0
COCCn1nnnc1CN1CCSCC1	1	2	14	56*	7	11
O=C(Nc1ccc(S(=O)(=O)Nc2nccc(/C=C/c3ccc(Cl)cc3)n2)cc1)c1ccccc1	0	0	0	4	/	/
CC1=CC2=NC(=O)/C(=C\c3cc(C)n(-c4cccc(F)c4)c3C)C(=N)N2O1	0	0	7	-2	/	/
COc1cc(Br)cc(/C=N\NC(=O)c2ccc(Br)cc2)c1O	0	0	12	21	/	/
COc1cccc(NC(=O)c2cnc(N3CCN(c4ncccn4)CC3)c3ccccc23)c1	0	-1	20	1	/	/

Compound activity from PubChem BioAssay.
